{
  "source": "the supplement of paper PMC9135407",
  "test_system": "primary human hepatic stellate cells (donor 1)",
  "assay": "scaled lipid accumulation score (0 = DMSO-like, 1 = nortriptyline-like); higher = stronger HSC inactivation (lipid re-accumulation), active = hit call of the paper",
  "details": "48 h",
  "key": {"[1]": {"details": "library stock concentration: 10 mM"}, "[2]": {"details": "library stock concentration: 3.33 mM"}, "[3]": {"details": "library stock concentration: 1 mM"}, "[4]": {"details": "library stock concentration: 400 uM"}, "[5]": {"details": "library stock concentration: 2 mM"}, "[6]": {"details": "library stock concentration: 80 uM"}},
  "note": "“And” between values parts separate entries of the source, which are not always exact repeats. Equal values may be shown once. Where a name gives a salt, the structure may show the parent alone. Hit rate of the full screen: of about 5,800 compounds, about 620 (11%) showed activity. The full list was thinned out, with actives kept by preference. A number with no mark means an inactive call.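 The calls were made as follows: active = score above a cut-off or among the top three wells of a plate; in these data no inactive exceeds 0.85.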",
  "data": [
    {"compound": "CC1(C)CCC(C)(C)c2cc(C3(c4ccc(C(=O)O)cc4)OCCO3)ccc21", "values": [
      {"measurement": "scaled lipid accumulation score", "setting": "[1]", "value": "≤ -0.001"}
    ]},
    {"compound": "COCCCC/C(=N\\OCCN)c1ccc(C(F)(F)F)cc1.O=C(O)/C=C\\C(=O)O", "note": "[Fluvoxamine maleate]", "values": [
      {"measurement": "scaled lipid accumulation score", "setting": "[1]", "value": "1.13 (active)"}
    ]},
    {"compound": "COCCCC/C(=N\\OCCN)c1ccc(C(F)(F)F)cc1", "note": "[Fluvoxamine maleate]", "values": [
      {"measurement": "scaled lipid accumulation score", "value": 0.592},
      {"measurement": "scaled lipid accumulation score", "setting": "[2]", "value": 0.347},
      {"measurement": "scaled lipid accumulation score", "setting": "[1]", "value": "0.81 and 0.545"}
    ]},
    {"compound": "COCCCC/C(=N\\OCCN)c1ccc(C(F)(F)F)cc1", "note": "[Fluvoxamine]", "values": [
      {"measurement": "scaled lipid accumulation score", "setting": "[1]", "value": 0.69}
    ]},
    {"compound": "COCCCCCCCCCCCC(=O)O", "note": "[12-Methoxydodecanoic acid]", "values": [
      {"measurement": "scaled lipid accumulation score", "setting": "[3]", "value": "≤ -0.021"}
    ]},
    {"compound": "CCCCC[C@H](O)/C=C/[C@@H]1[C@@H](C/C=C\\CCCC(=O)O)[C@H](O)C[C@H]1O", "note": "[Prostaglandin F2.beta. (tromethamine salt)]", "values": [
      {"measurement": "scaled lipid accumulation score", "setting": "[3]", "value": "≤ 0"}
    ]},
    {"compound": "CCCCC[C@H](O)/C=C/[C@@H]1[C@@H](C/C=C\\CCCC(=O)O)[C@H](O)C[C@H]1O", "note": "[9b,11a-Prostaglandin F2]", "values": [
      {"measurement": "scaled lipid accumulation score", "setting": "[3]", "value": "≤ -0.021"}
    ]},
    {"compound": "CCCCC[C@H](O)/C=C/[C@@H]1[C@@H](C/C=C\\CCCC(=O)O)[C@H](O)C[C@H]1O", "note": "[Prostaglandin F2.beta.]", "values": [
      {"measurement": "scaled lipid accumulation score", "setting": "[3]", "value": "≤ 0"}
    ]},
    {"compound": "CSc1ccc2c(c1)C(N1CCN(C)CC1)Cc1ccccc1S2.O=C(O)/C=C\\C(=O)O", "note": "(configuration not stated) [Methiothepin maleate]", "values": [
      {"measurement": "scaled lipid accumulation score", "setting": "[1]", "value": "1.41 (active)"}
    ]},
    {"compound": "CSc1ccc2c(c1)C(N1CCN(C)CC1)Cc1ccccc1S2", "note": "(configuration not stated) [Methiothepin maleate]", "values": [
      {"measurement": "scaled lipid accumulation score", "value": 0.829}
    ]},
    {"compound": "CSc1ccc2c(c1)C(N1CCN(C)CC1)Cc1ccccc1S2", "note": "(configuration not stated) [Methiothepin mesylate]", "values": [
      {"measurement": "scaled lipid accumulation score", "setting": "[1]", "value": 0.774}
    ]},
    {"compound": "CCCCCC(O)C=CC1C(O)CC(=O)C1CC=CCCCC(=O)O", "note": "(configuration not stated) [8-iso Prostaglandin E2]", "values": [
      {"measurement": "scaled lipid accumulation score", "setting": "[3]", "value": "≤ 0"}
    ]},
    {"compound": "CO[C@H]1C[C@H](O[C@H]2[C@H](C)O[C@@H](O[C@@H]3/C(C)=C/C[C@@H]4C[C@@H](C[C@]5(C=C[C@H](C)[C@@H](C6CCCCC6)O5)O4)OC(=O)[C@@H]4C=C(C)[C@@H](O)[C@H]5OC/C(=C\\C=C\\[C@@H]3C)[C@]54O)C[C@@H]2OC)O[C@@H](C)[C@@H]1O", "values": [
      {"measurement": "scaled lipid accumulation score", "setting": "[1]", "value": 0.081}
    ]},
    {"compound": "CCCCC[C@H](O)CC[C@H]1[C@H](O)CC(=O)[C@@H]1CCCCCCC(=O)O", "note": "[13,14-Dihydro-PGE1]", "values": [
      {"measurement": "scaled lipid accumulation score", "setting": "[3]", "value": "≤ -0.021"}
    ]},
    {"compound": "Cc1cn(-c2cc(NC(=O)c3ccc(C)c(Nc4nccc(-c5cccnc5)n4)c3)cc(C(F)(F)F)c2)cn1", "note": "[Nilotinib (AMN-107)]", "values": [
      {"measurement": "scaled lipid accumulation score", "setting": "[2]", "value": 0.438},
      {"measurement": "scaled lipid accumulation score", "setting": "[1]", "value": 0.668}
    ]},
    {"compound": "CNc1nccc(-c2cccnc2Oc2cc(C(=O)Nc3cccc(C(F)(F)F)c3)ccc2C)n1", "note": "[listing 1 of 2 here]", "values": [
      {"measurement": "scaled lipid accumulation score", "setting": "[4]", "value": "≤ -0.005"},
      {"measurement": "scaled lipid accumulation score", "setting": "[5]", "value": "≤ -0.005"}
    ]},
    {"compound": "Cc1cn(-c2cc(NC(=O)c3ccc(C)c(Nc4nccc(-c5cccnc5)n4)c3)cc(C(F)(F)F)c2)cn1", "note": "[Nilotinib (AMN107, Tasigna) (0.4 mM)]", "values": [
      {"measurement": "scaled lipid accumulation score", "setting": "[4]", "value": 0.053}
    ]},
    {"compound": "Cc1cn(-c2cc(NC(=O)c3ccc(C)c(Nc4nccc(-c5cccnc5)n4)c3)cc(C(F)(F)F)c2)cn1", "note": "[Nilotinib (AMN107, Tasigna) (2 mM)]", "values": [
      {"measurement": "scaled lipid accumulation score", "setting": "[5]", "value": "≤ -0.005"}
    ]},
    {"compound": "Cc1cn(-c2cc(NC(=O)c3ccc(C)c(Nc4nccc(-c5cccnc5)n4)c3)cc(C(F)(F)F)c2)cn1", "values": [
      {"measurement": "scaled lipid accumulation score", "setting": "[6]", "value": "≤ -0.009"},
      {"measurement": "scaled lipid accumulation score", "setting": "[4]", "value": 0.035},
      {"measurement": "scaled lipid accumulation score", "setting": "[5]", "value": "≤ -0.009"},
      {"measurement": "scaled lipid accumulation score", "setting": "[1]", "value": "≤ -0.008"}
    ]},
    {"compound": "CNc1nccc(-c2cccnc2Oc2cc(C(=O)Nc3cccc(C(F)(F)F)c3)ccc2C)n1", "note": "[listing 2 of 2 here]", "values": [
      {"measurement": "scaled lipid accumulation score", "setting": "[1]", "value": "1.13 (active)"}
    ]},
    {"compound": "Cc1cn(-c2cc(NC(=O)c3ccc(C)c(Nc4nccc(-c5cccnc5)n4)c3)cc(C(F)(F)F)c2)cn1", "note": "[Nilotinib (AMN107, Tasigna) (10 mM)]", "values": [
      {"measurement": "scaled lipid accumulation score", "setting": "[1]", "value": 0.552}
    ]},
    {"compound": "O=C(O)CCCCC1CCSS1", "note": "(racemic) [DL-.alpha.-Lipoic Acid]", "values": [
      {"measurement": "scaled lipid accumulation score", "setting": "[3]", "value": "≤ 0"}
    ]},
    {"compound": "C[C@H]1C[C@H]2[C@@H]3CCC4=CC(=O)C=C[C@]4(C)[C@@]3(F)[C@@H](O)C[C@]2(C)[C@@]1(O)C(=O)COP(=O)(O)O", "values": [
      {"measurement": "scaled lipid accumulation score", "setting": "[1]", "value": "≤ 0"}
    ]},
    {"compound": "COc1cc(C(=O)NC2CCN(C)CC2)ccc1Nc1ncc2c(n1)N(C1CCCC1)CC(F)(F)C(=O)N2C", "values": [
      {"measurement": "scaled lipid accumulation score", "setting": "[2]", "value": 0.271},
      {"measurement": "scaled lipid accumulation score", "setting": "[1]", "value": 0.722}
    ]},
    {"compound": "COc1cc(C(=O)NC2CCN(C)CC2)ccc1Nc1ncc2c(n1)N(C1CCCC1)CCC(=O)N2C(C)C", "values": [
      {"measurement": "scaled lipid accumulation score", "setting": "[1]", "value": "0.868 (active)"}
    ]},
    {"compound": "CC[C@@H]1C(=O)N(C)c2cnc(Nc3ccc(C(=O)N[C@H]4CC[C@H](N5CCN(CC6CC6)CC5)CC4)cc3OC)nc2N1C(C)C", "note": "[Volasertib]", "values": [
      {"measurement": "scaled lipid accumulation score", "setting": "[1]", "value": "1.17 (active)"}
    ]},
    {"compound": "CC[C@@H]1C(=O)N(C)c2cnc(Nc3ccc(C(=O)N[C@H]4CC[C@H](N5CCN(CC6CC6)CC5)CC4)cc3OC)nc2N1C(C)C", "note": "[Volasertib (BI 6727)]", "values": [
      {"measurement": "scaled lipid accumulation score", "setting": "[2]", "value": "0.97 (active)"},
      {"measurement": "scaled lipid accumulation score", "setting": "[1]", "value": "0.916 (active)"}
    ]},
    {"compound": "CCOc1cc(N2CCC(O)CC2)ccc1Nc1ncc2c(n1)N(C)c1ccccc1C(=O)N2C", "values": [
      {"measurement": "scaled lipid accumulation score", "setting": "[6]", "value": "≤ -0.009"},
      {"measurement": "scaled lipid accumulation score", "setting": "[4]", "value": 0.026},
      {"measurement": "scaled lipid accumulation score", "setting": "[5]", "value": "≤ -0.009"},
      {"measurement": "scaled lipid accumulation score", "setting": "[2]", "value": "≤ -0.009"},
      {"measurement": "scaled lipid accumulation score", "setting": "[1]", "value": "0.473 and 0.012"}
    ]},
    {"compound": "CC(C)CCN1c2nc(Nc3cc(F)c(O)c(F)c3)ncc2N(C)C(=O)C1C", "note": "(configuration not stated)", "values": [
      {"measurement": "scaled lipid accumulation score", "setting": "[6]", "value": "≤ -0.001"},
      {"measurement": "scaled lipid accumulation score", "setting": "[4]", "value": "≤ -0.001 and ≤ -0.005"},
      {"measurement": "scaled lipid accumulation score", "setting": "[5]", "value": "≤ -0.001 and 0.123"},
      {"measurement": "scaled lipid accumulation score", "setting": "[2]", "value": "≤ 0"},
      {"measurement": "scaled lipid accumulation score", "setting": "[1]", "value": "≤ 0 and ≤ -0.001 and 0.36"}
    ]},
    {"compound": "CC[C@@H]1C(=O)N(C)c2cnc(Nc3ccc(C(=O)NC4CCN(C)CC4)cc3OC)nc2N1C1CCCC1", "note": "[listing 1 of 2 here]", "values": [
      {"measurement": "scaled lipid accumulation score", "setting": "[4]", "value": "1.02 (active)"}
    ]},
    {"compound": "CC[C@@H]1C(=O)N(C)c2cnc(Nc3ccc(C(=O)NC4CCN(C)CC4)cc3OC)nc2N1C1CCCC1", "note": "[listing 2 of 2 here]", "values": [
      {"measurement": "scaled lipid accumulation score", "setting": "[6]", "value": 0.007},
      {"measurement": "scaled lipid accumulation score", "setting": "[4]", "value": 0.527},
      {"measurement": "scaled lipid accumulation score", "setting": "[5]", "value": "0.722 and 0.628"},
      {"measurement": "scaled lipid accumulation score", "setting": "[2]", "value": 0.569},
      {"measurement": "scaled lipid accumulation score", "setting": "[1]", "value": "0.749 and 0.538 and 0.259"}
    ]}
  ]
}
